Shown are actives, neighbours in structure and some others; about 21% of the full set was active somewhere.
Pf growth 96h: P. falciparum growth inhibition at 96 hours; AID 504834; 320,000 tested, 6.9% active; P. falciparum luciferase reporter growth, 96 h; Potency, µM (highest dose often 28.7 µM), for inactives: at the top dose activity change, negative = inhibition, actives largely listed as inhibitors; note: potency is the fitted concentration of half-maximal effect; % is set by controls: 0 for no effect and ±100 for the full control effect
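Two-generation exposure (96 h) targets delayed-death phenotype. Reporter parasites carrying integrated firefly luciferase, in red cells at 2% hematocrit and 0.05% parasitemia final, kept at 37 C, 5% CO2; luminescence loss indicates inhibition.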
HCMV antiviral: human cytomegalovirus inhibition; HFF cells, HCMV-luciferase reporter, 72 h; active compounds read low; activity change, negative = inhibition, % at 57.5 µM; 410,000 tested, 4.5% active; AID 1259415; in the data active = activity change below about -60%; inconclusive = no clear call, values can overlap the other calls; inactive = above about -39%; note: % is set by controls: 0 for no effect and ±100 for the full control effect
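Steps: HFFs plated, 16 h 37C; compounds added; HCMV-luciferase added to MOI 1 PFU/cell; 72 h 37C; OneGlo reagent, 5 min room temperature; luminescence read, normalized to controls.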
Cycloheximide cs: counter-screen hit for Shiga toxin inhibitors, cycloheximide; cell reporter, cycloheximide protein synthesis inhibition counterscreen; max response, %; 300,000 tested, 12% active; AID 2314; in the data active = max response mostly above about 13%, no sharp cut-off; inactive = mostly below about 14%; note: read at 38.3 µM for the half of the compounds with a filed dose; 0% is about no effect
HCV inh: blocks hepatitis C virus; Huh7.5.1 HCVcc-Cre infection, luciferase reporter, 44 h; Potency, µM (series often up to 41.8 µM), for the others: at the top dose activity change, negative = inhibition, hits mostly inhibitors; 340,000 tested, 3.4% active; note: potency is the fitted concentration of half-maximal effect; % is set by controls: 0 for no effect and ±100 for the full control effect
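Cells (1,000/well) were plated 4 h before compound, then infected with HCVcc-Cre virus (~0.5 moi). After 44 h further culture, infection was read as luciferase luminescence following a 15 min substrate incubation at room temperature.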
Pf growth 48h: P. falciparum growth inhibition at 48 hours (one generation). P. falciparum luciferase growth in erythrocytes, 48 h. Potency, µM (series often up to 28.7 µM), for inactives: at the top dose activity change, negative = inhibition, usual class: inhibitors. 310,000 tested, 5.9% active; note: potency is the fitted concentration of half-maximal effect; % is set by controls: 0 for no effect and ±100 for the full control effect
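Erythrocytes infected with P. falciparum carrying an integrated firefly luciferase reporter (2% hematocrit, 0.1% parasitemia final) were exposed to compounds in RPMI 1640 with 0.5% Albumax at 37 C, 5% CO2. Growth inhibition was scored as reduced luminescence.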
Shiga toxin inh: inhibitors of Shiga toxin in Vero cells; Vero cells, Shiga toxin protein synthesis inhibition reporter; inhibition, % at 38.7 µM; 290,000 tested, 9.2% active; in the data active = inhibition mostly above about 28%, no sharp cut-off; inactive = mostly below about 43%; note: 0% is about no effect
An asterisk follows results filed as active; u = inconclusive; x = no result given; ! = not confirmed by another sample; [ ] = another dose, or the depositor's remark. Unless noted, calls come from the whole dose curve; as a rule, active = well fitted inhibition curve with a large enough effect; inconclusive = small, poorly fitted or top-dose-only effect, or another doubt; inactive = no such curve, though single readings can be large or run the other way.

SMILES	Pf growth 96h	HCMV antiviral	Cycloheximide cs	HCV inh	Pf growth 48h	Shiga toxin inh
O=C(NC1CCN(C(=O)N2c3ccccc3Sc3ccccc32)CC1)c1ccco1	u	u	-3	u	1.7µM*	-9
O=C(NC1(C(F)(F)F)NC(=O)N(CCc2ccccc2)C1=O)c1ccccc1F (stereo not given)	x	-4	x	x	x	x
COc1ccc(C(=O)N(Cc2sccc2C)C2CCS(=O)(=O)C2)cc1Cl (stereo not given)	x	39	x	x	x	x
CCS(=O)(=O)c1ccc(O)c(NC(=O)CCCC(=O)O)c1	17%	-17	-1	11%	13%	7
CCOc1ccc(NS(=O)(=O)c2ccc(C(=O)NCCCN3CCCC3=O)cc2)cc1	u	-12	-2	u	0%	26
N#CCN1C(=O)C2CCCN2c2ccc(S(=O)(=O)N3CCOCC3)cc21 (stereo not given)	-8%	-16	-6	10%	u	-3
O=C(CN1CCC(NC(=O)c2ccc(F)cc2)CC1)NCc1ccccc1F	54%	8	-1	-17%	-12%	-1
Cc1cc(C)c(NC(=O)Cn2c(=O)n(Cc3ccco3)c(=O)c3ccc(C(=O)NC4CCCC4)cc32)c(C)c1	x	3	x	x	x	x
CCc1ccc(NC(=O)NNC(=O)c2cc3ccccc3cc2O)cc1	12%	0	-3	3%	-1%	6
CCCCN(C)C(=O)CSc1nc(NCc2ccc(OC)cc2)c2ccccc2n1	2.3µM*	u	-5	u	10µM*	-20
Cc1ccc(CNC(=O)c2ccc(-n3cccc3)cc2)cc1	u	-16	9	18%	9%	7
COc1ccc(-c2csc(N=C(N)N)n2)cc1	u	49	25*	-4%	u	68*
CCCNS(=O)(=O)c1ccc(OCC(=O)N2CCCC2)cc1	-6%	-34	3	3%	1%	-3
Cc1cc(NC2=CC(=O)C(=O)c3ccccc32)no1	x	-102*	x	u	x	x
CN(Cc1cc(=O)n2ccsc2n1)c1ccccc1	-26%	-28	2	-9%	11%	-2
CCCCCCCCCCCCCCC[C@H](O)[C@H](N)CO	u	x	x	x	-29%	x
COc1ccc(S(=O)(=O)N2CCN(C)CC2)cc1	u	24	8	15%	25%	-9
C/C(=N\Nc1ccccc1Cl)c1ccc(-n2ccnc2)cc1	u	-17	31*	u	u	100*
O=C(Nc1nnc(-c2ccco2)o1)c1ccc2ccccc2c1	-10%	16	-2	u	-15%	-2
CC(Oc1ccc(Br)cc1)C(=O)Nc1nc(-c2ccccn2)cs1 (stereo not given)	3.7µM*	-88*	-3	11µM*	7.4µM*	6
Cc1ccc(CNC(=O)C2CCN(C(=O)c3cnn(-c4ccccc4)c3-n3cccc3)CC2)cc1	x	43	x	x	x	x
CCOC(=O)C1(Cc2ccccc2C)CCCN(Cc2ccc(NC(C)=O)cc2)C1 (stereo not given)	u	0	-2	1%	5.2µM*	-5
Cc1cc([N+](=O)[O-])ccc1-c1ccc(C2Nc3ccccc3C(=O)N2O)o1 (stereo not given)	u	-99*	-2	11µM*	48%	-20
CCC(C)[C@@H](CN(N=O)[C@@H](Cc1ccccc1)CN(C)N=O)N(CCc1ccccc1)N=O (stereo not given in full)	u	x	-2	-27%	u	-3
CCCCNc1c(-c2ccc(OC)c(Sc3ccc(OC)cc3)c2)nc2ccccn12	u	x	x	10µM*	u	x
SMILES	Pf growth 96h	HCMV antiviral	Cycloheximide cs	HCV inh	Pf growth 48h	Shiga toxin inh
CCN(c1ccccc1)S(=O)(=O)c1cccc(C(=O)Nc2cccc(C)n2)c1	x	-14	x	x	x	x
O=C(CSc1ccc(Cl)cc1)N1N=CCC1c1ccccc1 (stereo not given)	-12%	u	15	-12%	u	73*
Cn1c(SCC(=O)NC(C)(C)C)nnc1-c1ccc(C(C)(C)C)cc1	39%	-60*	-1	u	u	2
O=c1[nH]c(CN2CCN(c3ccccc3)CC2)nc2scc(-c3ccccc3)c12	u	-17	-5	u	u	-5
CC1(C(=O)NCc2ccc(Cl)c(Cl)c2)Oc2cccnc2NC1=O (stereo not given)	5.2µM*	u	-7	-25%	u	-3
O=C(Nc1ccc(F)cc1)Nc1nnc(SCC(=O)N2CCCCC2)s1	x	-75*	x	x	x	x
Cc1ccc(Cn2c(CN3CCN(C(=O)c4ccco4)CC3)nc3c2c(=O)n(C)c(=O)n3C)cc1	u	-20	1	u	2.1µM*	34
CCOC(=O)c1c(C)[nH]c(C(=O)OCC(=O)Nc2cc(C)ccc2OC)c1C	5.9µM*	-35	-4	-2%	-2%	-15
Cc1ccc2oc(=O)c3cc(C(=O)Nc4cccc(C#N)c4)sc3c2c1	x	7	x	x	x	x
COC(=O)C(Cc1ccccc1)NC(=O)c1ccc(NS(=O)(=O)c2ccc3[nH]c(=O)[nH]c3c2)cc1 (stereo not given)	u	-5	x	-21%	-14%	x
O=C(Nc1ccc(F)cc1)Nc1cnccn1	40%	14	13*	13%	8%	17
Cc1noc(C)c1S(=O)(=O)N(C)C[C@H]1Oc2ccc(NS(=O)(=O)c3ccccc3)cc2C(=O)N([C@H](C)CO)C[C@@H]1C	x	-32	x	9%	x	x
CN1[C@@H](CC(=O)c2ccccc2)CCC[C@H]1C[C@H](O)c1ccccc1	17µM*!	-28	-5	u	13µM*	-15
Cc1cccc(NC(=O)COc2coc(CN3CCN(c4ccccc4)CC3)cc2=O)c1	u	-34	x	2%	9.3µM*	x
COc1cc(/C=N/NC(=O)CN(Cc2ccco2)S(=O)(=O)c2ccccc2)ccc1O	u	u	18*	-11%	-8%	-4
OCC[C@H]1C[C@@H](O)[C@H](O)[C@@]2(CCCO2)O1	x	-8	x	48%	x	x
COC(=O)CCCC(=O)N1CCCC(CCC(=O)NCc2ccc(F)c(F)c2)C1 (stereo not given)	5%	9	0	4%	8.3µM*	-1
O=C(NCCCn1ccnc1)c1cc(-c2ccc3c(c2)OCO3)on1	u	58	12*	9%	32%	22*
CC(=NNc1ccc2ccccc2n1)c1ccccn1	x	-101*	x	x	x	x
COc1ccc(CNC(=O)c2ccc3c(c2)CCN3S(=O)(=O)c2ccc(C)cc2)cc1	x	-18	x	x	x	x
COCCCNC(=O)c1cc(Sc2ccc(F)cc2)nc2ccccc12	u	-61*	-3	u	11%	-10
CSc1ccccc1NC(=O)c1csc(C)c1	10µM*	14	31*	-12%	36%	36*
COc1cccc(NC(=O)Cc2cccs2)c1	33%	-23	15	22%	7%	17
COc1ccc(CN(C)CC(=O)NC(=O)Nc2ccccc2F)cc1	25%	-19	x	-6%	7%	x
COc1cc(/C=C/C(=O)O)ccc1O	x	x	x	20%	x	x
COc1cc2nc(NCCC(C)C)n3nc(-c4ccccc4)nc3c2cc1OC	x	-2	x	x	x	x
Cc1ccc(N2C(=O)CC(NNc3nc4ccccc4s3)C2=O)cc1C (stereo not given)	24%	-79*	-2	29%	6%	-5
CCC(C(=O)Nc1cccc(S(=O)(=O)N(C)c2ccccc2)c1)c1ccccc1 (stereo not given)	u	-2	x	u	9.3µM*	x
